A selection: hits, their analogues and other compounds. The true share with any hit is near 5.3%.
Tau fibril ThT = tau fibrillization inhibition (ThT binding). Potency, µM (highest dose often 57.4 µM), actives largely listed as inhibitors. AID 1460. recombinant tau K18 P301L, heparin-induced fibrillization, ThT fluorescence. 270,000 compounds, 2.1% hits; note: nearly all actives have a fitted effect of over 55% in size
Target sequence (P10636 561-689 P618L limits assumed): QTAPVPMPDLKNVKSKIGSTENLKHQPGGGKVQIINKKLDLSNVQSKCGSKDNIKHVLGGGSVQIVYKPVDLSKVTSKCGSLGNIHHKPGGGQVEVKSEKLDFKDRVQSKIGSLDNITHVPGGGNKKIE
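Fibril formation assay: tau K18 P301L at 15 uM with trace Alexa 594 label, heparin inducer 20 uM, pH 7 sodium acetate buffer, 37 C for 6 hr; endpoint ThT signal.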
Tau fluor cs = counter-screen for tau fibril formation inhibitors | tau K18 P301L Alexa594 fluorescence, heparin fibrillization | Potency, µM (titrated, usually from 57.7 µM) | 280,000 compounds, 0.93% hits | AID 1463; note: nearly all actives have a fitted effect of over 55% in size
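Human tau K18 P301L (15 uM unlabeled, 0.24 uM Alexa 594-labeled) in 100 mM sodium acetate pH 7 with 20 uM heparin, 6 hr at 37 C. ThT 30 uM added, 1 hr ambient; Alexa 594 FP and total fluorescence read at 555/632 nm.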
KDM4E inh = blocks human JMJD2E demethylase activity; 230,000 compounds, 1.6% hits; JMJD2E catalytic domain, FDH-coupled NADH fluorescence (FDH is formaldehyde dehydrogenase); Potency, µM (doses to about 57.1 µM), hits mostly inhibitors; AID 2147; active = well fitted inhibition curve with a large enough effect, not every such curve was filed as active; inconclusive = small, poorly fitted or top-dose-only effect, or another doubt; inactive = no such curve, though single readings can be large or run the other way; note: nearly all actives have a fitted effect of over 50% in size
Target sequence (B2RXH2 1-337 limits assumed): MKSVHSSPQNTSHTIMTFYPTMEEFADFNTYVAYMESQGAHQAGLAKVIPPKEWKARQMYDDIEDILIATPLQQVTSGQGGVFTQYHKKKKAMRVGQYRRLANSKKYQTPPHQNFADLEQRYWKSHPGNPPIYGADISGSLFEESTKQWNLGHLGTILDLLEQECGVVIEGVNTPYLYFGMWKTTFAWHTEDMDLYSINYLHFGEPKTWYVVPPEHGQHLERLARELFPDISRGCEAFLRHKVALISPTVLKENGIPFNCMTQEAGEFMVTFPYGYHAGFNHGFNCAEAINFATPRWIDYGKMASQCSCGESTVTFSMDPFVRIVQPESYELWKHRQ
Coupling enz = counter-screen for Giardia aldolase inhibitors: coupling enzyme system | coupling enzyme system counterscreen, AmpLite Red fluorescence | 290,000 compounds, 0.67% hits | activity change, negative = inhibition, % at 58.2 µM, hits read low | AID 2472; in the data active = activity change below about -30%
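Final compound at 57.5 uM, incubated 10 min at RT with coupling enzyme reagent (glyceraldehyde-3-phosphate), then 20 min with substrate and AmpLite Red detection. Fluorescence read at 525/598 nm; tests interference with the coupling assay, not aldolase inhibition.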
Tau FP inhib = tau fibrillization inhibition (FP). P10636. K18 P301L tau heparin fibrillization, Alexa594 FP, 6 h. Potency, µM (highest dose often 57.7 µM), most hits filed as inhibitors. 280,000 compounds, 0.39% hits; note: nearly all actives have a fitted effect of over 55% in size
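Recombinant K18 P301L […], labeled with Alexa 594 at 0.24 uM over 15 uM unlabeled; heparin inducer 20 uM final; 37 C, 6 hr; FP endpoint.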
Sfp PPTase inh = Sfp phosphopantetheinyl transferase inhibition. Potency, µM, most hits filed as inhibitors. Biochemical Sfp PPTase activity, qHTS. AID 1490. Q9F4F7. 310,000 compounds, 3.5% hits;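 note: the enzyme is Sfp with the accession as filed and its product quenches rhodamine fluorescence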
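With Hepes-Na pH 7.6 buffer containing 10 mM MgCl2, Sfp (15 nM) modified BHQ-2-YbbR (12.5 uM) using rhodamine-CoA (5 uM). Two reads 30 minutes apart at 525/598 nm yielded each well's rate.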
A number is an active result; i = inactive; ? = inconclusive; nt = no result given; ! = not confirmed by another sample; [ ] = remark or other dose. Unless noted, calls come from the whole dose curve; as a rule, active = well fitted curve in the direction sought with a large enough effect; inconclusive = small, poorly fitted or top-dose-only effect, or another doubt; inactive = no such curve, though single readings can be large; an effect the other way counts as inactive or inconclusive.

SMILES	Tau fibril ThT	Tau fluor cs	KDM4E inh	Coupling enz	Tau FP inhib	Sfp PPTase inh
O=C1NC(=S)S/C1=C\c1coc2ccc(O)cc2c1=O	1.1µM	i	i	i	i	i
O=C1CCCC(O)=C1N=Nc1ccc2c(c1)OCO2	?	i	i	i	i	i
CC(=O)c1cccc(Nc2nc(-c3ccccc3)cs2)c1	?	7.9µM[quencher]	i	i	?	i
CCCCN1C(=O)Cc2c1nc(N)c1c(N)nc(N(CCC)CCC)c(C#N)c21	?	i	?	i	i	i
CN(C)CCn1c(=S)[nH]c2ncccc2c1=O	i	i	?	i	i	50.1µM
Cc1cccc(C)c1NC(=O)CSCC(=O)c1ccc(O)c(O)c1	?	i	28µM	i	i	?
COc1cc2ccc(=O)oc2c(O)c1O	?	i	?	i	?	40µM!
COCC(=O)N1CCC2(CC1)CN(c1ccc(-c3ccccc3)cc1)C2	nt	nt	nt	i	nt	i
Cc1ccc(NC(=S)N(CCCN2CCCC2)Cc2cccn2Cc2ccc(Cl)cc2)cc1Cl	?	?	i	i	i	i
N#C/C(=C\c1c[nH]c2ccccc12)C(=O)c1ccc(O)c(O)c1	10µM	16µM[quencher]	2.2µM	nt	i	nt
CCCOc1ccc(NC(=O)c2c(-c3ccccc3)noc2C)cc1	i	i	i	i	i	i
COc1ccccc1C(=O)Nc1cccc(OCc2cc(=O)n3ccccc3n2)c1	i	i	nt	nt	i	nt
CCN1C(=O)/C(=C\c2ccco2)C(C(=O)OC)=C1C	?	i	i	i	i	i
N#Cc1ccccc1Cn1c(=O)n(-c2ccc(F)c(Cl)c2)c(=O)c2sccc21	i	i	nt	nt	i	nt
CSc1ccc(/C=N\Nc2nncn2N)cc1	nt	nt	nt	i	nt	79.4µM
COc1cc(OC)cc(-c2nnc3n2N=C(c2ccccc2OC)CS3)c1	nt	nt	nt	i	nt	i
Cc1cc(N2CCC(C)CC2)nc2ccc(NC(=O)/C=C/c3cccc(Cl)c3)cc12	6.3µM	14µM[quencher]	nt	nt	i	nt
Cc1cc(N2CCCCC2)nc2ccc(NC(=O)c3cccc(Cl)c3)cc12	10µM	14µM[quencher]	nt	nt	?	nt
CCN1C(=O)/C(=C\C(=O)c2cccs2)c2cc(Br)ccc21	?	i	i	i	i	20µM
Nc1c(Cl)ncnc1N/N=C/c1ccc2ccccc2n1	4µM	i	?	i	i	i
CCOc1ccc(-c2cc(C(=O)Oc3ccc(C#N)cc3)no2)cc1	?	i	nt	nt	i	nt
COc1cc2c(cc1OC)CC(=O)N(C)CC2	i	i	i	i	i	i
O=C(O)c1ccccc1Oc1ccc(Oc2ccccc2)cc1	nt	nt	nt	i	nt	i
COc1cc(N=Nc2ccccc2C(=O)O)ccc1O	7.1µM	i	i	i	i	i
CC(=O)N1CCN(c2ccc(NC(=S)NC(=O)COc3ccc(C(C)(C)C)cc3)cc2)CC1	4µM	i	i	i	i	?
SMILES	Tau fibril ThT	Tau fluor cs	KDM4E inh	Coupling enz	Tau FP inhib	Sfp PPTase inh
COc1ccccc1C(=O)N1CCN(Cc2cc(=O)oc3cc(C)ccc23)CC1	i	i	nt	nt	i	nt
COc1ccc(CCN(C)CCCOc2ccc(S(=O)(=O)c3[nH]c4ccccc4c3C(C)C)cc2)cc1OC	?	?	25.1µM	i	i	39.8µM
Cc1sc2ncn(CC(=O)NCc3ccco3)c(=O)c2c1-c1ccc(F)cc1	?	i	i	i	i	17.8µM
CC1(C)CC(=O)c2cc(C(=O)NC3CCSC3=O)c(=O)n(-c3ccccc3)c2C1 (centres undefined)	?	i	i	i	i	i
c1coc(CN(Cc2ccco2)c2ncnc3c2oc2ccccc23)c1	?	i	i	i	i	28µM
CCCCCC(O)/C=C/C=C\CCCCCCCC(=O)O (centres undefined)	i	i	i	i	i	i

High-throughput results from PubChem.
